# Among all 39,000 compounds or so, about 1,500 (3.8%) were called active. Only a selection was taken, and actives are over-represented in it overall.
# Test system: HSkMC (human skeletal muscle cells)
# Test: cytotoxicity call (relative viability < 0.9)
# Settings: 10 µM
row,Structure (SMILES),cytotoxicity call
1,C[C@@H]1CCCCO[C@H](CN(C)Cc2ccc(C(=O)O)cc2)[C@H](C)CN([C@H](C)CO)C(=O)c2cc(NC(=O)c3ccccc3)ccc2O1,inactive
2,C[C@@H]1CN([C@H](C)CO)C(=O)c2cc(NC(=O)c3ccccc3)ccc2O[C@@H](C)CCCCO[C@@H]1CN(C)Cc1ccc(Cl)c(Cl)c1,inactive
3,COC(=O)c1cc(S(C)(=O)=O)ccc1OC,inactive
4,C[C@@H]1CN([C@@H](C)CO)C(=O)c2c(c3ccccc3n2C)-c2ccccc2CO[C@@H]1CN(C)C(=O)Nc1cccc(Cl)c1Cl,inactive
5,C[C@H]1CN([C@@H](C)CO)C(=O)Cc2cc(NC(=O)C3CCCCC3)ccc2O[C@H]1CN(C)Cc1ccc(Oc2ccccc2)cc1,active
6,C=CCC[C@@H](Cc1ccc(F)cc1)C(=O)OC[C@H]1CCCN1C(=O)[C@@H](CC=C)CC(=O)N(CCO)Cc1ccccc1,inactive
7,CC(C)NC(=O)Nc1ccc2c(c1)CC(=O)N([C@@H](C)CO)C[C@@H](C)[C@H](CN(C)S(=O)(=O)c1ccc(Cl)cc1)O2,inactive
8,C[C@H]1CN([C@@H](C)CO)C(=O)Cc2cc(NC(=O)C3CCCCC3)ccc2O[C@@H]1CN(C)Cc1ccc(Oc2ccccc2)cc1,inactive
9,O=C(O)CC[C@H]1CCCCN1,inactive
10,COc1ccc([Si](C)(C)[C@H]2[C@H](CCO)O[C@@]3(C(=O)N(Cc4ccc(N(C=O)c5ccccc5)cc4)c4ccccc43)[C@@H]2C)cc1,inactive
11,C[C@@H]1CCCCO[C@@H](CN(C)C(=O)Nc2cccc3ccccc23)[C@H](C)CN([C@@H](C)CO)C(=O)c2cc(NC(=O)c3ccncc3)ccc2O1,inactive
12,C[C@@H]1CCCCO[C@H](CN(C)Cc2ccncc2)[C@H](C)CN([C@@H](C)CO)C(=O)c2cc(NC(=O)Nc3ccc(F)cc3)ccc2O1,inactive
13,C[C@H]1CN([C@@H](C)CO)C(=O)Cc2cc(NC(=O)Nc3ccc(Cl)c(Cl)c3)ccc2O[C@H]1CN(C)S(=O)(=O)c1ccc(Oc2ccccc2)cc1,inactive
14,C[C@@H]1CCCCO[C@@H](CN(C)S(=O)(=O)c2ccc(F)cc2)[C@@H](C)CN([C@H](C)CO)C(=O)c2cc(NC(=O)c3ccccc3)ccc2O1,inactive
15,O=C(C[C@@H]1C[C@@H]2c3cc(NC(=O)C4CCOCC4)ccc3O[C@@H]2[C@H](CO)O1)NCCN1CCCCC1,inactive
16,C=CCC[C@@H](Cc1ccc(F)cc1)C(=O)OC[C@@H](Cc1c[nH]c2ccccc12)NC(=O)[C@@H](CC=C)CC(=O)N(CCO)Cc1ccccc1,active
17,CC(=O)N1Cc2cc(C(=O)NCc3cccc(F)c3)nc(-c3cccc(C4=CCCCC4)c3)c2[C@@H]1CCO,inactive
18,C[C@@H]1CCCCO[C@@H](CN(C)Cc2ccc(C(F)(F)F)cc2)[C@H](C)CN([C@@H](C)CO)C(=O)c2cc(NC(=O)Nc3ccc4c(c3)OCO4)ccc2O1,inactive
19,COc1ccc(CN(C)C[C@@H]2OCCCC[C@@H](C)Oc3ccc(NC(=O)Nc4ccccc4)cc3C(=O)N([C@H](C)CO)C[C@@H]2C)cc1,inactive
20,COc1ccc([C@@H]2CC(=O)c3c(O)cc(O[C@@H]4O[C@H](CO[C@@H]5O[C@@H](C)[C@H](O)[C@@H](O)[C@H]5O)[C@@H](O)[C@H](O)[C@H]4O)cc3O2)cc1O,inactive
21,COc1ccc2c3c([nH]c2c1)[C@H](CO)N(CC1CCCCC1)C[C@]13CCN(CC1)C(=O)NC1CCCC1,active

row,Structure (SMILES),cytotoxicity call
1,COc1ccc(S(=O)(=O)N(C)C[C@@H]2Oc3ccc(NC(=O)Nc4cccc(C(F)(F)F)c4)cc3CC(=O)N([C@@H](C)CO)C[C@@H]2C)cc1Cl,active
2,COc1ccc(NC(=O)Nc2cccc3c2O[C@H](CN(C)Cc2ccc(-c4ccccc4)cc2)[C@H](C)CN([C@H](C)CO)C3=O)cc1,active
3,COc1ccc(-c2cnc3c(c2)C(=O)N([C@H](C)CO)C[C@H](C)[C@H](CN(C)C(=O)Cc2ccncc2)O3)cc1,inactive
4,COCCOC(=O)C1=C(C)NC(C)=C(C(=O)OC(C)C)C1c1cccc([N+](=O)[O-])c1 (stereo unspecified),inactive
5,COC(=O)C=CC(=O)OC,inactive
6,CCCNC(=O)[C@@]1(Sc2ccc(C)cc2)CC(=O)N(Cc2ccccc2C(F)(F)F)[C@@H]1c1ccc(CO)cc1,inactive
7,C[C@H]1CN([C@@H](C)CO)C(=O)Cc2cc(NC(=O)CCC(F)(F)F)ccc2O[C@H]1CN(C)S(=O)(=O)c1ccccc1,inactive
8,C[C@H](CO)N1C[C@H](C)[C@@H](CN(C)C(=O)Nc2ccc(C(F)(F)F)cc2)Oc2ccc(NC(=O)Cc3cn(C)c4ccccc34)cc2C1=O,inactive
9,C[C@H]1CN([C@@H](C)CO)C(=O)c2cccc(NC(=O)Nc3ccccc3)c2O[C@@H]1CN(C)Cc1ccc(-c2ccccc2)cc1,inactive
10,C[C@H](CO)N1C[C@H](C)[C@H](CN(C)Cc2ccc(C(=O)Nc3ccccc3N)cc2)OCc2cn(nn2)CCCC1=O,inactive
11,CCS(=O)(=O)Nc1ccc2c(c1)C(=O)N(C)C[C@@H](OC)[C@@H](C)CN(Cc1nccs1)[C@@H](C)CO2,inactive
12,C[C@@H]1CN([C@H](C)CO)C(=O)Cc2cc(NS(=O)(=O)c3ccccc3)ccc2O[C@@H]1CN(C)Cc1ccc(Cl)c(Cl)c1,active
13,C[C@H](CO)N1C[C@H](C)[C@H](CN(C)Cc2ccc(C(=O)Nc3ccccc3N)cc2)Oc2ccc(NC(=O)C3CCCCC3)cc2C1=O,inactive
14,Cc1ccc(-c2csc(-c3ccc(C(F)(F)F)cc3)n2)cc1,inactive
15,C[C@@H]1CN([C@@H](C)CO)C(=O)c2cc(NC(=O)Cc3cn(C)c4ccccc34)ccc2O[C@H]1CN(C)Cc1ccc(Cl)c(Cl)c1,inactive
16,CC1(C)OC(=O)C2(C(=O)O1)[C@@H](c1ccc(-c3cccc(-c4ccc(C(=O)O)cc4)c3)cc1)CC(=O)C[C@H]2c1ccccc1,inactive
17,C[C@@H]1CN([C@@H](C)CO)C(=O)CCCn2cc(nn2)CO[C@@H]1CN(C)Cc1ccc2c(c1)OCCN2C,inactive
18,COc1ccc(NC(=O)N(C)C[C@@H]2Oc3c(NC(=O)C4CCOCC4)cccc3C(=O)N([C@@H](C)CO)C[C@@H]2C)cc1,inactive
19,C[C@H](CO)N1C[C@H](C)[C@@H](CN(C)Cc2ccc(Oc3ccccc3)cc2)Oc2c(NC(=O)Nc3ccc(C(F)(F)F)cc3)cccc2C1=O,active
20,C#CC[C@H](c1nc2cc(Cl)ccc2c(=O)n1Nc1ccccc1)N(CCCN)C(=O)c1cccc(Cl)c1F,active
21,C[C@@H]1CN([C@@H](C)CO)S(=O)(=O)c2ccc(C#CC3CC3)cc2O[C@H]1CN(C)Cc1ccc(F)cc1,inactive

row,Structure (SMILES),cytotoxicity call
1,CCOC(=O)[C@H]1C/C=C/C[C@H](C(=O)OCC)C(=O)O[C@H]2[C@@H](OC)O[C@H](CO)[C@@H](OC(=O)Nc3ccc4c(c3)OCO4)[C@@H]2OC1=O,active
2,NC(=O)c1ccco1,inactive
3,Cc1ccc(S(=O)(=O)Nc2ccc3c(c2)CC(=O)N([C@H](C)CO)C[C@H](C)[C@H](CN(C)C(=O)Nc2cccc4ccccc24)O3)cc1,inactive
4,C[C@@H]1CCCCO[C@H](CN(C)C(=O)c2ccccc2)[C@H](C)CN([C@@H](C)CO)C(=O)c2cc(NC(=O)Cc3ccccc3)ccc2O1,inactive
5,C[C@@H]1CN([C@@H](C)CO)C(=O)c2cc(NC(=O)Nc3ccc(F)cc3)ccc2O[C@@H](C)CCCCO[C@@H]1CN(C)Cc1ccc(C(=O)O)cc1,inactive
6,C[C@@H]1CN([C@H](C)CO)C(=O)c2cc(NC(=O)Nc3ccccc3)ccc2O[C@@H]1CN(C)Cc1ccc(Cl)c(Cl)c1,inactive
7,C[C@@H]1CN([C@@H](C)CO)C(=O)c2cc(NC(=O)Nc3ccc(C(F)(F)F)cc3)ccc2O[C@H]1CN(C)Cc1ccc(-c2ccccc2)cc1,active
8,CCS(=O)(=O)N(C)C[C@@H]1OCc2ccccc2-c2c(n(C)c3ccccc23)C(=O)N([C@@H](C)CO)C[C@@H]1C,inactive
9,C[C@H](CO)N1C[C@H](C)[C@@H](CN(C)Cc2ccc(Cl)c(Cl)c2)Oc2ccc(NC(=O)Nc3ccc(F)cc3)cc2C1=O,inactive
10,S=C1C=C(N2CCCCC2)C[C@H](c2ccc(Cl)cc2)S1,inactive
11,C[C@@H]1CN([C@H](C)CO)C(=O)Cc2cc(NC(=O)Nc3ccc(C(F)(F)F)cc3)ccc2O[C@H]1CN(C)C(=O)Nc1cccc2ccccc12,inactive
12,COc1ccc(NC(=O)N(C)C[C@@H]2Oc3ccc(NC(=O)Nc4cccc5ccccc45)cc3CC(=O)N([C@H](C)CO)C[C@@H]2C)cc1,inactive
13,Cc1n[nH]c(NCc2ccco2)nc1=O,inactive
14,O=C(CN1CCOCC1)NCC[C@@H]1CC[C@@H](NC(=O)c2ccccc2F)[C@@H](CO)O1,active
15,COc1ccc(S(=O)(=O)N(C)C[C@H]2Oc3ccc(NC(=O)C4CC4)cc3CC(=O)N([C@H](C)CO)C[C@H]2C)cc1,inactive
16,C[C@@H]1CN([C@H](C)CO)C(=O)c2cc(NC(=O)Nc3ccc(F)cc3)ccc2O[C@@H]1CN(C)Cc1ccc(Cl)c(Cl)c1,inactive
17,C[C@H](CO)N1C[C@H](C)[C@@H](CN(C)C(=O)Nc2cccc(Cl)c2Cl)OCc2ccccc2-c2c(n(C)c3ccccc23)C1=O,active
18,CO[C@H](CN(C)S(=O)(=O)c1ccc(C)cc1)[C@H](C)CN([C@@H](C)CO)S(=O)(=O)c1cccc(Cl)c1,inactive
19,C[C@@H]1CN([C@@H](C)CO)C(=O)c2cc(NC(=O)Nc3ccccc3)ccc2O[C@@H](C)CCCCO[C@@H]1CN(C)CC1CCCCC1,active

# Source: the antibiotic and cytotoxicity screens of Wong et al. (2023)
